# Test results taken from PubChem BioAssay (NCI).
# The panel holds about 83,000 compounds, 20% with a hit somewhere; the sample as a whole holds those more often.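 For each line, cells grew in 96-well plates with the test compound present at a single concentration for 48 hours.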 A number with no mark means an inactive call. Activity calls are given as the source filed them. How the source made its calls: active means growth percent below 10; inactive means the rest.
# What was measured:
# Test in all cases: NCI-60 one-dose screen, 48 h (100 = growth as untreated, 0 = no growth, -100 = all killed)
# Conditions in all cases: 10 µM unless noted
# SR leukemia = tested on: SR leukemia
# RPMI-8226 leukemia = tested on: RPMI-8226 leukemia
# OVCAR-8 ovarian = tested on: OVCAR-8 ovarian
# OVCAR-5 ovarian = tested on: OVCAR-5 ovarian
# OVCAR-4 ovarian = tested on: OVCAR-4 ovarian
# SK-OV-3 ovarian = tested on: SK-OV-3 ovarian
# IGROV1 ovarian = tested on: IGROV1 ovarian
# OVCAR-3 ovarian = tested on: OVCAR-3 ovarian
# HS 578T breast = tested on: HS 578T breast
# NCI/ADR-RES ovarian = tested on: NCI/ADR-RES ovarian
# T-47D breast = tested on: T-47D breast
# BT-549 breast = tested on: BT-549 breast
# MDA-MB-435 melanoma = tested on: MDA-MB-435 melanoma
# SW-620 colon = tested on: SW-620 colon
# MCF7 breast = tested on: MCF7 breast
# HCT-116 colon = tested on: HCT-116 colon
# HCC-2998 colon = tested on: HCC-2998 colon
# KM12 colon = tested on: KM12 colon
SMILES,growth (SR leukemia),growth (RPMI-8226 leukemia),growth (OVCAR-8 ovarian),growth (OVCAR-5 ovarian),growth (OVCAR-4 ovarian),growth (SK-OV-3 ovarian),growth (IGROV1 ovarian),growth (OVCAR-3 ovarian),growth (HS 578T breast),growth (NCI/ADR-RES ovarian),growth (T-47D breast),growth (BT-549 breast),growth (MDA-MB-435 melanoma),growth (SW-620 colon),growth (MCF7 breast),growth (HCT-116 colon),growth (HCC-2998 colon),growth (KM12 colon)
Cc1ccc(S(=O)(=O)N(CC[C@@H]2C[C@H]2c2cc3ccccc3o2)S(=O)(=O)c2ccc(C)cc2)cc1,128%,101%,96.8%,98%,76.8%,101%,101%,108%,98.6%,94%,78.3%,98%,104%,95.2%,79.6%,92.5%,100%,103%
CC(=O)C1=C(C)NC(NN)=NC1c1cccc(Cl)c1 (stereo unspecified),96.5%,99.7%,103%,99.4%,104%,102%,97.7%,123%,114%,107%,101%,119%,103%,108%,92.3%,105%,127%,102%
CCN(CC)CCn1c2ccc(O)cc2c2sc3cc(OC)ccc3c(=O)c21,-13.4% (active),-13.1% (active),19.3%,44.7%,28.2%,74.7%,19.2%,41.8%,63.6%,20.8%,59.3%,68.1%,19.4%,-50.8% (active),-55.2% (active),-46% (active),36.6%,25%
NC(=O)c1c(NC(=O)c2ccc(F)cc2F)sc2c1CCC(=O)C2,35.8%,9.53% (active),44%,24.5%,27%,103%,50.5%,14.8%,43.9%,32.7%,32.9%,42.2%,74.1%,19.1%,51.8%,11.3%,89.5%,17.2%
CCN(CC)c1ccc2c(c1)Oc1nc(N)c(C#N)c(N)c1C2Sc1ccc(C)cc1 (stereo unspecified),-22% (active),-22.9% (active),-57.9% (active),-88.6% (active),-96.7% (active),-89.3% (active),-87.4% (active),-54% (active),-18.8% (active),-17.9% (active),-41.8% (active),58.8%,-95.5% (active),-62.5% (active),-70.7% (active),-80.2% (active),-90.2% (active),-48.8% (active)
Nc1cc(F)ccc1NC(=O)c1ccc(NC(=O)C/C=C/c2cccnc2)cc1,29.3%,6.2% (active),29.9%,37.2%,48%,54.5%,27.9%,45.1%,49%,51%,22.7%,26.1%,28%,17.6%,33%,9.59% (active),52.8%,41.5%
CCCn1cnc2c(c1=N)C(c1ccc(Cl)cc1)c1sc3c(CC)cccc3c1O2 (stereo unspecified),24.2%,-5.3% (active),20.5%,29%,89.1%,29.7%,18.4%,6.2% (active),4.18% (active),10.4%,10.2%,41.3%,-35.4% (active),25.5%,17%,12.1%,17.8%,15.6%
C#Cc1nc(C(C)=O)cs1,99.6%,92.5%,105%,107%,105%,93%,101%,112%,104%,103%,101%,98.5%,104%,107%,90.8%,95%,114%,94.7%
COc1ccccc1NC1=C(Cl)C(=O)c2nc(C)ccc2C1=O,-27.9% (active),-30.4% (active),9.87% (active),78.9%,-98.2% (active),88.3%,-83.5% (active),-85.9% (active),72.1%,7.08% (active),-44.7% (active),83.5%,-86% (active),-63.1% (active),-60.4% (active),-80.6% (active),58.9%,69.4%
NC(=O)c1cccc(-n2ccc3cc(NC(=O)Nc4ccc(N5CCOCC5)c(C(F)(F)F)c4)ccc32)n1,-23.5% (active),-30.7% (active),11.6%,28%,3.71% (active),19.8%,13.8%,7.68% (active),-21.8% (active),15.9%,1.29% (active),-14.8% (active),10.5%,4.98% (active),8.81% (active),0.168% (active),31.3%,-15.7% (active)
CC/C(=C/c1c(O)cccc1OC)c1ccc2c(OC)cccc2[o+]1,90.4%,109%,101%,106%,99.7%,97.8%,102%,109%,107%,99.7%,106%,98.5%,97.7%,101%,86.4%,104%,106%,98.9%
C=CCN(C)S(=O)(=O)/N=C1\NC(=O)NC1=C(Cl)Cl,-18.7% (active),5.23% (active),61.2%,-37.5% (active),89.1%,104%,-37.4% (active),-84.3% (active),80.5%,72.5%,55.1%,89.1%,34.4%,-61.9% (active),11.9%,1.54% (active),40.1%,7.25% (active)
COc1cc(-c2nn(C(C)(C)C)cc2-c2ccnc(NCCCNS(=O)(=O)c3ccccc3)n2)ccc1Cl,56%,56.3%,84.9%,84.3%,57.6%,103%,55.2%,93.1%,68.3%,71%,82.3%,81.1%,84%,90.3%,70.1%,59.9%,95.6%,86.5%
O=C1[C@H]2Cc3c([nH]c4ccccc34)[C@@H](c3ccc(Br)cc3)N2C(=O)CN1C1CCN(CC2CCCCC2)CC1,-67.6% (active),-35% (active),-48.5% (active),-84.6% (active),-64% (active),64.7%,-82.2% (active),-90% (active),-56.4% (active),-83.8% (active),44.7%,-3.47% (active),-88% (active),-83.4% (active),-99.1% (active),-93.2% (active),-98.8% (active),-90.1% (active)
Nc1cc(-c2c[nH]c3ccc(Br)cc23)nc2cc(-c3c[nH]c4ccc(Br)cc34)nn12,-1.79% (active),15.9%,24.5%,7.96% (active),40.8%,116%,22.2%,22.6%,54.4%,35.5%,39.3%,76.4%,-20.3% (active),5.89% (active),8.21% (active),-72% (active),-3.56% (active),-23.2% (active)
CNC(=O)c1c(NC(=O)c2cccc(C(F)(F)F)c2F)sc2c1CCC(=O)C2,20%,-0.669% (active),16.8%,4.83% (active),8.78% (active),4.35% (active),10.5%,12.5%,8.98% (active),7.77% (active),13.8%,21.3%,11.9%,14.2%,6.33% (active),5.58% (active),25.2%,3% (active)
O=C(CN1CCN(c2cc(=O)n(-c3ccccc3)c3ccccc23)CC1)Nc1cccc(C(F)(F)F)c1,67.3%,47%,70.6%,91.8%,19.9%,77.3%,60.7%,69.8%,76.3%,64.7%,19.7%,66.6%,61.4%,75%,29.1%,42.6%,84.8%,65.1%
